Reference: publication PMC7862700, “An all-to-all approach to the identification of sequence-specific readers for epigenetic DNA modifications on cytosine”

Columns and labels:
Test in all cases: DAPPL (digital affinity profiling via proximity ligation, sequencing); 10 mM Tris-HCl pH 7.5, 50 mM NaCl, 1 mM DTT, 4% glycerol, room temperature, 30 min; GST-TFs on glutathione beads, 16-mer random dsDNA library, 0.1% formaldehyde crosslink after washing; high values mean tight binding
FEV = target: T1, FEV (Homo sapiens, UniProt Q99581 1-238); details: protein: recombinant; tags: N-terminal GST; dsDNA, one strand shown
T1 sequence: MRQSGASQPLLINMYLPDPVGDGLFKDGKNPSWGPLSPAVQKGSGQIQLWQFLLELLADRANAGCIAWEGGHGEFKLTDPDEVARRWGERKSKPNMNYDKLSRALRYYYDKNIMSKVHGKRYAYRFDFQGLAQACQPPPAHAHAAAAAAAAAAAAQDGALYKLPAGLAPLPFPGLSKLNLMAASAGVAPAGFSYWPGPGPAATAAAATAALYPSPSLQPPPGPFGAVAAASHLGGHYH
How it was run: (§1)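 Binding signal is each hexamer's read frequency for a factor divided by its frequency in the tag-only sample. The factors were GST-fused human transcription factors from yeast, captured on glutathione beads, DNA-barcoded and pooled with that sample. Pools were incubated with 200 nmole of a random double-stranded 16-mer DNA library in Tris/NaCl/DTT/glycerol buffer at room temperature for 30 min, then washed, crosslinked with 0.1% formaldehyde, proximity-ligated with BsaI/T4 ligase (1 h, 37 °C), PCR-amplified and sequenced on an Illumina NextSeq500.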

ETV5 = ETV5 (Homo sapiens, UniProt P41161 1-510); details: protein: recombinant; tags: N-terminal GST; dsDNA, one strand shown
Chain of ETV5 (P41161 whole entry): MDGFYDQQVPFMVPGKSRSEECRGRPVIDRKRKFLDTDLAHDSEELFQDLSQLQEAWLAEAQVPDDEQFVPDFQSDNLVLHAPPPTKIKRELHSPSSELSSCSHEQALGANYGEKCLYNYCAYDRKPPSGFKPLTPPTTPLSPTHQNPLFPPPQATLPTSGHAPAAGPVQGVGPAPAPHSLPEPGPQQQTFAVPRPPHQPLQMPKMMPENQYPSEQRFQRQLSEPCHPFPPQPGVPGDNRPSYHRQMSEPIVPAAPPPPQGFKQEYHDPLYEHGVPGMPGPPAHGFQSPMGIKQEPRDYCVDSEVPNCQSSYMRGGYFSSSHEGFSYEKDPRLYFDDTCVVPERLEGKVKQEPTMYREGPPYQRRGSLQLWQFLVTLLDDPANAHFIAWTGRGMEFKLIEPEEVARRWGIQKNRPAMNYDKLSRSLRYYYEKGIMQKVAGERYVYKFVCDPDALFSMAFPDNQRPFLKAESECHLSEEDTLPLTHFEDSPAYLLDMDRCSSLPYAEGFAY
How it was run: as §1

HSF1 = HSF1 (Homo sapiens, UniProt Q00613 1-529); details: protein: recombinant; tags: N-terminal GST; chain copies: 3; dsDNA, one strand shown
Chain of HSF1 (Q00613 whole entry): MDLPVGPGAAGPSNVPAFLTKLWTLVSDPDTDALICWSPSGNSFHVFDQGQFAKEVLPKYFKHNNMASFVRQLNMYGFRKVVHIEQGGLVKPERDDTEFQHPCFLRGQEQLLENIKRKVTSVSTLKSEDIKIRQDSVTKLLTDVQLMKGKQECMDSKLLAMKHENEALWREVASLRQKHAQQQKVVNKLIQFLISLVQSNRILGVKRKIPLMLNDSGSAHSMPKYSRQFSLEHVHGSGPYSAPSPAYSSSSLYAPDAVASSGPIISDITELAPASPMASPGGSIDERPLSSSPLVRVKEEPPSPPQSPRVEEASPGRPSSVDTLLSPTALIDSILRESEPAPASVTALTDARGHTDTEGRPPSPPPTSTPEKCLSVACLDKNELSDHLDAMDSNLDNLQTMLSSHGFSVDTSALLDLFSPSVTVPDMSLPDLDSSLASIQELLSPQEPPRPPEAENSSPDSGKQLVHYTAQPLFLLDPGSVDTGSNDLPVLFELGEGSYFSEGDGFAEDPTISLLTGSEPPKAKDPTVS
How it was run: as §1

SPIC = target: T2, SPIC (Homo sapiens, UniProt Q8N5J4 1-248); details: protein: recombinant; tags: N-terminal GST; dsDNA, one strand shown
T2 sequence: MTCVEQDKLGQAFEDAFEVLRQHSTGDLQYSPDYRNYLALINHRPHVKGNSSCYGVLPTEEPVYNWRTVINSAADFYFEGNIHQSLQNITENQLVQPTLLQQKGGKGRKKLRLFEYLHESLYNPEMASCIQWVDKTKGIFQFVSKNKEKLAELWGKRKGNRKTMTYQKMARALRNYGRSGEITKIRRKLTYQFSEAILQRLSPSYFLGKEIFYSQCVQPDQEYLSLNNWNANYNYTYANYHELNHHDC
How it was run: as §1

ELF4 = ELF4 (Homo sapiens, UniProt Q99607 1-663); details: protein: recombinant; tags: N-terminal GST; dsDNA, one strand shown
Chain of ELF4 (Q99607 whole entry): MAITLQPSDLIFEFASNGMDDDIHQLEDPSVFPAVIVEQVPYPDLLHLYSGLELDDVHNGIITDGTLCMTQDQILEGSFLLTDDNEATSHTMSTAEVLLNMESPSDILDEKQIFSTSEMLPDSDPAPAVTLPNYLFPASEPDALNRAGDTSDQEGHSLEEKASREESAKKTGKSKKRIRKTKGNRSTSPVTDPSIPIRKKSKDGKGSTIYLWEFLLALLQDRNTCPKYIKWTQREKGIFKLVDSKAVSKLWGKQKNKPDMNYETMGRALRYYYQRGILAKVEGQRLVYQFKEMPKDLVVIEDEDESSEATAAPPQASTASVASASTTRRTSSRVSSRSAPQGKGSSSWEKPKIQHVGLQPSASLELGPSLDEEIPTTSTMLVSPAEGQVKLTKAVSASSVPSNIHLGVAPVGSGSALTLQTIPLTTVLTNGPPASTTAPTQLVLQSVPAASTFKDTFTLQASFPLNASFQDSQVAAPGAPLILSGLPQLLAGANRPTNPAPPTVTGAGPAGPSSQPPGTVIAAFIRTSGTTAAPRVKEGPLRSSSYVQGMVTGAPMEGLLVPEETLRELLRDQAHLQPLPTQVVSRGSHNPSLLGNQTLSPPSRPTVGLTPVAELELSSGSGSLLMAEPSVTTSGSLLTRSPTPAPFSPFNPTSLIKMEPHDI
How it was run: as §1

ELK4 = target: T3, ELK4 (Homo sapiens, UniProt P28324-2 1-405); details: protein: recombinant; tags: N-terminal GST; dsDNA, one strand shown
T3 sequence: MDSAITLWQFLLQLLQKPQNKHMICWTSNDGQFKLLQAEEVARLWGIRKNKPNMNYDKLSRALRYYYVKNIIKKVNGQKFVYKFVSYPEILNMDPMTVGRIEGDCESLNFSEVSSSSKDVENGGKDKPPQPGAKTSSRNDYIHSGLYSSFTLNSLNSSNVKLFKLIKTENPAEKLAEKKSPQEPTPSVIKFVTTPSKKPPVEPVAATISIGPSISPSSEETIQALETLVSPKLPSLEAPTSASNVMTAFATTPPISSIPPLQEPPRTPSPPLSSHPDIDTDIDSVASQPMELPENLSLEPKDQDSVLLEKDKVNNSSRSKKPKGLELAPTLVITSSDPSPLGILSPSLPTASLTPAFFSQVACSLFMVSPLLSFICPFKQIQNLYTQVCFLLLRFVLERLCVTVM
How it was run: as §1

ETV2 = target: T4, ETV2 (Homo sapiens, UniProt O00321 1-342); details: protein: recombinant; tags: N-terminal GST; dsDNA, one strand shown
T4 sequence: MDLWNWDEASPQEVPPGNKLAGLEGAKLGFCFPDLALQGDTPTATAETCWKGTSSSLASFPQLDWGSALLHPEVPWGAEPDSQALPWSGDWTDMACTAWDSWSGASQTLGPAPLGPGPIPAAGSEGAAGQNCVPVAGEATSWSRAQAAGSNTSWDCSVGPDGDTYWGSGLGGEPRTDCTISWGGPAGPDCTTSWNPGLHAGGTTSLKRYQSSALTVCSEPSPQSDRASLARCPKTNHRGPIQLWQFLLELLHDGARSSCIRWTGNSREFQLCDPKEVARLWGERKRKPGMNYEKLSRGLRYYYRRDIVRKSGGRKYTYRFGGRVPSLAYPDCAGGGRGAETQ
How it was run: as §1

ELF3 = target: T5, ELF3 (Homo sapiens, UniProt P78545 1-371); details: protein: recombinant; tags: N-terminal GST; dsDNA, one strand shown
T5 sequence: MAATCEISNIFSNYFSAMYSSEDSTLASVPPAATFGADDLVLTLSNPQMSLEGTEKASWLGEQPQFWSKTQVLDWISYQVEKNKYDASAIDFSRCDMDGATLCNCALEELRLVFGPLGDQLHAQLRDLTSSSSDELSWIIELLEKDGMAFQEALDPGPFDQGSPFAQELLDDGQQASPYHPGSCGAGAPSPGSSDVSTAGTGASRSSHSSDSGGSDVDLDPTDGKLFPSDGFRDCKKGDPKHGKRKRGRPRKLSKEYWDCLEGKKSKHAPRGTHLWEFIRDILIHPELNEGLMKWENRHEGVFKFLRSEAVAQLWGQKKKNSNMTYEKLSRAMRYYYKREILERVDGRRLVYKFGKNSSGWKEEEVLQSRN
How it was run: as §1

CRX = CRX (Homo sapiens, UniProt O43186 1-299); details: protein: recombinant; tags: N-terminal GST; dsDNA, one strand shown
Chain of CRX (O43186 whole entry): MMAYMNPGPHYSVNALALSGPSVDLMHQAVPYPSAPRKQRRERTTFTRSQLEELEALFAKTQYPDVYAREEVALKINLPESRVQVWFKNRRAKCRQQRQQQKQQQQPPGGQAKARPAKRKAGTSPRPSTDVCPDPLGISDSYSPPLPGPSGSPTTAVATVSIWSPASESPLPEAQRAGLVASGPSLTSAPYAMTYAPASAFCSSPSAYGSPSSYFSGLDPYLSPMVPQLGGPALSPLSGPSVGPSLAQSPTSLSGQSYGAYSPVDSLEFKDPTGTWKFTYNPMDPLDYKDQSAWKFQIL
How it was run: as §1

ETV1 = ETV1 (Homo sapiens, UniProt P50549 1-477); details: protein: recombinant; tags: N-terminal GST; dsDNA, one strand shown
Chain of ETV1 (P50549 whole entry): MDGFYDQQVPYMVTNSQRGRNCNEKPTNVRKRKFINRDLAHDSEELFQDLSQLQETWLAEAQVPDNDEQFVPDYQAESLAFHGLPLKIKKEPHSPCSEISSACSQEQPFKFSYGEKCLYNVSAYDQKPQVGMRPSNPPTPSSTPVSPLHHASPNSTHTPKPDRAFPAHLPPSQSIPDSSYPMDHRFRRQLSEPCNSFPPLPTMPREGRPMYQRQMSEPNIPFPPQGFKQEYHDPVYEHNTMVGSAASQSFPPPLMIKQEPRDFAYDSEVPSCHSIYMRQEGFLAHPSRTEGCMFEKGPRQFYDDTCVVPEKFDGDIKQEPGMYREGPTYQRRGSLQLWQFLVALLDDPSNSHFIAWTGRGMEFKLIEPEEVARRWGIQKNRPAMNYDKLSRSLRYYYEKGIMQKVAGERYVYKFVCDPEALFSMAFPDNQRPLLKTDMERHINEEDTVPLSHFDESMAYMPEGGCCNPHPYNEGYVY
How it was run: as §1

ERF = target: T6, ERF (Homo sapiens, UniProt P50548 1-548); details: protein: recombinant; tags: N-terminal GST; dsDNA, one strand shown
T6 sequence: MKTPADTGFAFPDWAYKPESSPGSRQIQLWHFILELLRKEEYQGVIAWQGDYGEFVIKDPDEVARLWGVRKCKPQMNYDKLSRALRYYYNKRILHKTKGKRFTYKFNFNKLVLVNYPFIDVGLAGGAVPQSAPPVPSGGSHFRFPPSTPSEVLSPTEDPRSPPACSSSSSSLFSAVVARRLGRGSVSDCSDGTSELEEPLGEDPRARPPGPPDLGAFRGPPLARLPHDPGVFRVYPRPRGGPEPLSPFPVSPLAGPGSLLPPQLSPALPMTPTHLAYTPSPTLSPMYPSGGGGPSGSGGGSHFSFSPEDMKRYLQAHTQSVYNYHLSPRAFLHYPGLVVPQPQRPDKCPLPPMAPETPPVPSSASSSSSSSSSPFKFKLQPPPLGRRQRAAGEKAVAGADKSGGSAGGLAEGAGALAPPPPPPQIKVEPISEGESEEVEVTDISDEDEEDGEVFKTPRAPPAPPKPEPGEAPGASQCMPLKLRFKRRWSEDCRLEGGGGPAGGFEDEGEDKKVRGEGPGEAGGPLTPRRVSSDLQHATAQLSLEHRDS
How it was run: as §1

ETV3L = target: T7, ETV3L (Homo sapiens, UniProt Q6ZN32 1-361); details: protein: recombinant; tags: N-terminal GST; dsDNA, one strand shown
T7 sequence: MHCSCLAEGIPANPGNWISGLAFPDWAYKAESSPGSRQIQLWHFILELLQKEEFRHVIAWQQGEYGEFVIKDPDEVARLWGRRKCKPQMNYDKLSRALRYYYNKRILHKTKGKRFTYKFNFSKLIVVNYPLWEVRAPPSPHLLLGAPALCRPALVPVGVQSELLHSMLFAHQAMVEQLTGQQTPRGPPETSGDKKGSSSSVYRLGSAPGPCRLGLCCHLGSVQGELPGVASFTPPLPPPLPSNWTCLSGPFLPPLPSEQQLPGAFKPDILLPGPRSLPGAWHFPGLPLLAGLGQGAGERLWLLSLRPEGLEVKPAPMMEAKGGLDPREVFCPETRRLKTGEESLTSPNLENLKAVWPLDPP
How it was run: as §1

ETS2 = target: T8, ETS2 (Homo sapiens, UniProt P15036 1-469); details: protein: recombinant; tags: N-terminal GST; dsDNA, one strand shown
T8 sequence: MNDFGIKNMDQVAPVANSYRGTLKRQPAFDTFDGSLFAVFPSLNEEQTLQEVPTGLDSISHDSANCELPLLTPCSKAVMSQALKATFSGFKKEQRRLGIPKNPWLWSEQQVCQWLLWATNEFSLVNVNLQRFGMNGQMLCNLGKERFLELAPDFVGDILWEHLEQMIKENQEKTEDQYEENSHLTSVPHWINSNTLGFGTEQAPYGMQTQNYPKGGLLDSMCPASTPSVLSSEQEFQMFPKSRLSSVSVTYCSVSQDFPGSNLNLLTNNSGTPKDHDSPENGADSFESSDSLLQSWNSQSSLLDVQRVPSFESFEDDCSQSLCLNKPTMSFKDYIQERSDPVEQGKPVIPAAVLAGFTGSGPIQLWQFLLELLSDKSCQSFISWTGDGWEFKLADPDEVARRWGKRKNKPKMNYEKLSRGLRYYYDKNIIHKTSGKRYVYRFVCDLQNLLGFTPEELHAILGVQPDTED
How it was run: as §1

SPDEF = target: T9, SPDEF (Homo sapiens, UniProt O95238 1-335); details: protein: recombinant; tags: N-terminal GST; dsDNA, one strand shown
T9 sequence: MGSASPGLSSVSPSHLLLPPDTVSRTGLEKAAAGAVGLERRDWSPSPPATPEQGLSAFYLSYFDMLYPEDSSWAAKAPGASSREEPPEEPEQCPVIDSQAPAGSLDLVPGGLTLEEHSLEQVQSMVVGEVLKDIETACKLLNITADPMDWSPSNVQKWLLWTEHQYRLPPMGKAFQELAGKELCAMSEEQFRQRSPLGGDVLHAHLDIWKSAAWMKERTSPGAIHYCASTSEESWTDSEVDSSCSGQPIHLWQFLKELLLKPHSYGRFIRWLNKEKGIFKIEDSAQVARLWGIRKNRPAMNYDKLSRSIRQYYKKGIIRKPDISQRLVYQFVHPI
How it was run: as §1

ETV7 = target: T10, ETV7 (Homo sapiens, UniProt Q9Y603 1-341); details: protein: recombinant; tags: N-terminal GST; dsDNA, one strand shown
T10 sequence: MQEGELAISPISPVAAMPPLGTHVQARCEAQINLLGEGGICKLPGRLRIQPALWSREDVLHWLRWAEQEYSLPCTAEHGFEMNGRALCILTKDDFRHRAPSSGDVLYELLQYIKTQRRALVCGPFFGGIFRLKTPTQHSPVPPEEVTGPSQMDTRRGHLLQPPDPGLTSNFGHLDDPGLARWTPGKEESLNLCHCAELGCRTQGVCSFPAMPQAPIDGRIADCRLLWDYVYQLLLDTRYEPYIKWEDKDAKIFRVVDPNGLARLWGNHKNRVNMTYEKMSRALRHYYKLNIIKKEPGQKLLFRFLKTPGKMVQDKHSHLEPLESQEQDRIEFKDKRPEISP
How it was run: as §1

ELF5 = target: T11, ELF5 (Homo sapiens, UniProt Q9UKW6-2 1-255); details: protein: recombinant; tags: N-terminal GST; dsDNA, one strand shown
T11 sequence: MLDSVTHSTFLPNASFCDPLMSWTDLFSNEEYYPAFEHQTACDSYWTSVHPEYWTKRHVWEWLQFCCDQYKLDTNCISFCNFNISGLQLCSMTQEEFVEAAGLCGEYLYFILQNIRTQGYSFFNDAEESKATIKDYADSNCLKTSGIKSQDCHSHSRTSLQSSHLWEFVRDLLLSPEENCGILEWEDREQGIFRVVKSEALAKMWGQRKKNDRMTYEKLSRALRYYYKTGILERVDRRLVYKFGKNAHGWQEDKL
How it was run: as §1

ETV3 = target: T12, ETV3 (Homo sapiens, UniProt P41162-2 1-143); details: protein: recombinant; tags: N-terminal GST; dsDNA, one strand shown
T12 sequence: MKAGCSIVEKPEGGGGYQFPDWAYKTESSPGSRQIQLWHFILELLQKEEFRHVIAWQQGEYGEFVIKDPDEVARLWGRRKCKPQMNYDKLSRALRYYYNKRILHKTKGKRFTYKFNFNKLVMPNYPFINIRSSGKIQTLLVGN
How it was run: as §1

ETV6 = ETV6 (Homo sapiens, UniProt P41212 1-452); details: protein: recombinant; tags: N-terminal GST; dsDNA, one strand shown
Chain of ETV6 (P41212 whole entry): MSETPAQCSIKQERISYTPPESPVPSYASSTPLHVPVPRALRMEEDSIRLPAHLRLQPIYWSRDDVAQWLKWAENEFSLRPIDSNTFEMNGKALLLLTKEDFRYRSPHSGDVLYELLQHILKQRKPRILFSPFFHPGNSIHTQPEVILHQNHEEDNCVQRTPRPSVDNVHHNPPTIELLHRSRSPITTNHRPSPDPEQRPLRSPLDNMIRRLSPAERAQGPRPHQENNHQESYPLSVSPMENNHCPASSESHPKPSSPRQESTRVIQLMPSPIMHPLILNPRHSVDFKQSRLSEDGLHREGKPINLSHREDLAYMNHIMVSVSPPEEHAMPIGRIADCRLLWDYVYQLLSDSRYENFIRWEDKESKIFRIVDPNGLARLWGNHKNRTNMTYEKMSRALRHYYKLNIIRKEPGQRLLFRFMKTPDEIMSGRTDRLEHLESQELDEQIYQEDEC
How it was run: as §1

**Q.** With GATGTA as the sequence, how does the binding signal (FEV) read?
**A.** 1.4 fold enrichment (6-mer frequency, TF over GST control)

**Q.** And the binding signal (ETV5)?
**A.** 1.37 fold enrichment (6-mer frequency, TF over GST control)

**Q.** What about the binding signal (HSF1) of the same sequence?
**A.** 1.01 fold enrichment (6-mer frequency, TF over GST control)

**Q.** And the binding signal (SPIC)?
**A.** 1.12 fold enrichment (6-mer frequency, TF over GST control)

**Q.** And the binding signal (ELF4)?
**A.** 1.33 fold enrichment (6-mer frequency, TF over GST control)

**Q.** What about the binding signal (ELK4) of the same sequence?
**A.** 1.28 fold enrichment (6-mer frequency, TF over GST control)

**Q.** What about the binding signal (ETV2) of the same sequence?
**A.** 1.18 fold enrichment (6-mer frequency, TF over GST control)

**Q.** And the binding signal (ELF3)?
**A.** 1.53 fold enrichment (6-mer frequency, TF over GST control)

**Q.** And the binding signal (CRX)?
**A.** 1.06 fold enrichment (6-mer frequency, TF over GST control)

**Q.** And the binding signal (ETV1)?
**A.** 1.33 fold enrichment (6-mer frequency, TF over GST control)

**Q.** And the binding signal (ERF)?
**A.** 1.18 fold enrichment (6-mer frequency, TF over GST control)

**Q.** What about the binding signal (ETV3L) of the same sequence?
**A.** 1.39 fold enrichment (6-mer frequency, TF over GST control)

**Q.** And the binding signal (ETS2)?
**A.** 1.49 fold enrichment (6-mer frequency, TF over GST control)

**Q.** And the binding signal (SPDEF)?
**A.** 2 fold enrichment (6-mer frequency, TF over GST control)

**Q.** And the binding signal (ETV7)?
**A.** 1.43 fold enrichment (6-mer frequency, TF over GST control)

**Q.** And the binding signal (ELF5)?
**A.** 1.38 fold enrichment (6-mer frequency, TF over GST control)

**Q.** What about the binding signal (ETV3) of the same sequence?
**A.** 1.39 fold enrichment (6-mer frequency, TF over GST control)

**Q.** What about the binding signal (ETV6) of the same sequence?
**A.** 1.35 fold enrichment (6-mer frequency, TF over GST control)
